# PubChem BioAssay (NCATS)
# Records with an inconclusive call do not appear. Entries that show only a call come without a potency. Activity calls are given as the source filed them. Calls come from the whole dose curve; as a rule, active = well fitted cell-killing curve with a large enough effect; inconclusive = small, poorly fitted or top-dose-only effect; inactive = flat fitted curve, though single readings scatter.
# Experiment: Panc-1005 Cancer Cell Toxicity qHTS against the NCATS CANVASS Library (AID 1347349); note: nearly all actives have a fitted effect of over 60% in size
# Conditions: Panc-1005 viability, CellTiter-Glo luminescence, 72 h; series mostly up to 38.3 µM
# Text: Natural products and their derivatives continue to be wellsprings of nascent therapeutic potential. However, many laboratories have limited resources for biological evaluation, leaving their previously isolated or synthesized compounds largely or completely untested. To address this issue, the Canvass library of natural products was assembled (https://tripod.nih.gov/canvass), in collaboration with academic and industry researchers, for quantitative high-throughput screening (qHTS) across a diverse set of cell-based and biochemical assays. The pure (>85% purity by liquid chromatography/mass spectrometry [LC/MS]) Canvass library of 346 natural products were submitted by 45 academic laboratories and companies around the world. We collected pure natural products to circumvent deconvolution and structure elucidation due to time and resource limitations. The library was formatted into 1536-well plates and evaluated in 50 qHTS (in an 11-pnt concentration series) bioassays with broad scope of disease-relevant mechanisms. The resulting data set from 50 different assays was then systematically analyzed to identify overall trends and specific natural products with interesting biological activities. Reported herein are the results of each individual qHTS and their corresponding assay protocol. National Center for Advancing Translational Sciences (NCATS), Rockville, MD National Institute of Health (NIH), Bethesda, Maryland
# Cancer Cell Toxicity protocol for cell lines COV-362, OV-KATE, OV-SAHO, UWB1.289, UWB1.289-WTBRCA1, HEK-293, HPAF-II, Panc-1005, SW1088, or U-118MG. 1. In a 1536 well, white solid bottom tissue culture plates (Corning 7494), corresponding cells (COV-362, OV-KATE, OV-SAHO, UWB1.289, UWB1.289-WTBRCA1, HEK-293, HPAF-II, Panc-1005, SW1088, or U-118MG) were dispensed in each well at a final concentration of 1000 cells / well (6uL volume) using the Multidrop Combi (Thermo Fisher Scientific) dispenser. 2. The plates were incubated for 4 hours at 37 degrees C/5% CO2/95% Rh. 3. Compounds were pin transferred (~23nL volume) via Wako Pin-tool (Wako Automation, Richmond VA) equipped with a 1536 pin head. The assay plates were treated with compounds in an 11-pnt concentration series with a final concentration range of […] to 85uM. 4. Bortezomib was used as a single dose control (0.5mM column 4, rows 1 - 32) at a final concentration of 1.9uM and as a 16pnt titration (1mM; 1:2 dilution; 16-points; n = 2; column 3, rows 1 - 32) with final concentration range of 0.1nM - 3.8uM. 5. The assay plates were incubated for 72 hours at 37 degrees C/5% CO2/95% Rh. 6. 3uL CellTiter-Glo detection reagent was then added to the plates (columns 2 - 48, rows 1 - 32) and incubated at room temperature for additional 15min. 7. Luminescence signal was acquired via the ViewLux plate reader (PerkinElmer) using a clear filter, 2 second exposure and 2x binning settings.
# Potency is the fitted concentration of half-maximal effect.
row,Compound,Potency
1,O=C(c1ccccc1O)c1[nH]c(Cl)c(Cl)c1-n1c(C(=O)c2ccccc2O)cc(Cl)c1Cl,2.11 µM (active)
2,CC1=CC(=O)C2=C(C)C[C@H](O)[C@@H]3[C@H](OC(=O)[C@@H]3C)[C@@H]12,inactive
3,CO[C@H](c1ccccc1)[C@H]1NC(=O)C(C)NC(=O)C(C[C@@H](C)CO)N(C)C(=O)[C@@H](C(O)c2cn(C(C)(C)C3CO3)c3ccccc23)NC(=O)C(C(C)C=C(C)C)NC(=O)C(CC(C)C)N(C)C(=O)C(C(C)C)NC1=O (some centres undefined),inactive
4,CC[C@@H]1CN2CC[C@@]3(O)C(=Nc4cccc(OC)c43)[C@@H]2C[C@@H]1/C(=C\OC)C(=O)OC,inactive
5,CCCCC[C@@H]1OC(=O)[C@@H](C)N(C)C(=O)[C@H](CCCCC)OC(=O)C(C)N(C)C(=O)[C@H](CCCCC)OC(=O)[C@@H](C)N(C)C(=O)[C@H](CCCCC)OC(=O)C(C)N(C)C1=O (some centres undefined),8.41 µM (active)
6,CO[C@@H](/C=C/CC/C=C/C(=O)O)[C@@H](O)[C@H](C)[C@@H](O)/C(C)=C/[C@H](C)C(=O)CCCC1CC(=O)NC(=O)C1,inactive
7,COC(=O)C1=C2Nc3ccccc3[C@@]23CCN2CC(C(C)=O)C1C[C@H]23 (some centres undefined),inactive
8,c1ccc2c3c([nH]c2c1)CNCC3,inactive
9,CO[C@@H](/C=C/CC/C=C/C(=O)O)[C@@H](O)[C@H](C)/C=C(\C)[C@@H](O)[C@H](C)C(=O)CCCC1CC(=O)NC(=O)C1,inactive
10,CCC[C@H]1CC[C@H]2[C@H](C)CCC[C@H]2N1,inactive
11,CCC(=O)CCCCC[C@@H]1NC(=O)[C@H]2CCCCN2C(=O)[C@H]([C@@H](C)CC)NC(=O)[C@H](Cc2cn(OC)c3ccccc23)NC1=O,0.668 µM (active)
12,NCCc1ccccc1,inactive
13,CNCCc1ccccc1,inactive
14,CN(C)Cc1c[nH]c2ccccc12,inactive
15,CNCCc1c[nH]c2ccccc12,inactive
16,CCCC[C@@H]1CC[C@H]2CCCC(CCC)N12 (some centres undefined),inactive
17,CNCCc1ccc(O)cc1,inactive
18,COc1ccc2c(c1)[nH]c1c(C)nccc12,30.6 µM (active)
19,COc1ccc(C23Oc4cc(OC)cc(OC)c4[C@](O)([C@H](c4ccccc4)C2C(=O)NCCCCNC(=O)c2ccccc2)[C@@H]3O)cc1 (some centres undefined),inactive
20,C[C@@H]1CC[C@@H](c2ccoc2)N2C[C@@]3(CC[C@@H]12)CS[C@@]1(CC[C@H]2[C@H](C)CC[C@@H](c4ccoc4)N2[C@@H]1O)C3,5.3 µM (active)
21,CC[N@@+]1([O-])C[C@]2(C)CC[C@@H](O)[C@@]34C5C[C@H]6CC[C@@]5(C(C[C@H]23)C41)[C@H](O)[C@@]6(O)CO (some centres undefined),inactive
22,CC=C1CN(C=O)[C@H]2C[C@@H]1[C@@H](C(=O)OC)[C@@]13CCOC21Nc1ccccc13 (some centres undefined),inactive
23,CN1C(=O)[C@]23CC4C(C)(C)[C@@]5(C[C@@]41CN2CC[C@@]3(C)O)C(=O)Nc1c5ccc2c1OC=CC(C)(C)O2 (some centres undefined),inactive
24,CCN1C[C@]2(C)CC[C@H](O)[C@]34C1C(C[C@H]23)[C@@]12CC[C@H](CC14)[C@](O)(COC(=O)c1ccc(OC)c(OC)c1)[C@H]2O (some centres undefined),inactive
25,C[C@]12CC(O)C3[C@@H](CCC4C[C@@H](O)CC[C@@]43CO)[C@@]1(O)CCC2C1=CC(=O)OC1 (some centres undefined),inactive
26,CC1=CC2CC[C@@H]3[C@@H](C)C[C@H](C)[C@@H](C1)N23 (some centres undefined),inactive
27,CCN1C[C@]2(C)CC[C@@H](O)[C@]34C1[C@H](C[C@H]23)C12CCC(CC14)[C@](O)(CO)[C@H]2O (some centres undefined),inactive
28,CC(=O)N[C@H]1CCN2CCC[C@H]12,inactive
29,C/C=C1/CN2CC[C@]34C(=Nc5ccccc53)[C@@H]2C[C@@H]1[C@H]4C(=O)OC,inactive
